Among all 310,000 compounds or so, about 1,200 (0.39%) were called active. The rule behind the calls is not given here. The list is a sample of the results. Measured potencies and affinities stand elsewhere.
molecular target: Large T antigen (Simian virus 40) (UniProt P03070); assay: SV40 large T antigen inhibitors, biochemical (AID 1903); conditions: SV40 large T antigen ATPase/helicase inhibition assay; at 20 µM; active compounds read high
Sequence (P03070 whole entry, looked up): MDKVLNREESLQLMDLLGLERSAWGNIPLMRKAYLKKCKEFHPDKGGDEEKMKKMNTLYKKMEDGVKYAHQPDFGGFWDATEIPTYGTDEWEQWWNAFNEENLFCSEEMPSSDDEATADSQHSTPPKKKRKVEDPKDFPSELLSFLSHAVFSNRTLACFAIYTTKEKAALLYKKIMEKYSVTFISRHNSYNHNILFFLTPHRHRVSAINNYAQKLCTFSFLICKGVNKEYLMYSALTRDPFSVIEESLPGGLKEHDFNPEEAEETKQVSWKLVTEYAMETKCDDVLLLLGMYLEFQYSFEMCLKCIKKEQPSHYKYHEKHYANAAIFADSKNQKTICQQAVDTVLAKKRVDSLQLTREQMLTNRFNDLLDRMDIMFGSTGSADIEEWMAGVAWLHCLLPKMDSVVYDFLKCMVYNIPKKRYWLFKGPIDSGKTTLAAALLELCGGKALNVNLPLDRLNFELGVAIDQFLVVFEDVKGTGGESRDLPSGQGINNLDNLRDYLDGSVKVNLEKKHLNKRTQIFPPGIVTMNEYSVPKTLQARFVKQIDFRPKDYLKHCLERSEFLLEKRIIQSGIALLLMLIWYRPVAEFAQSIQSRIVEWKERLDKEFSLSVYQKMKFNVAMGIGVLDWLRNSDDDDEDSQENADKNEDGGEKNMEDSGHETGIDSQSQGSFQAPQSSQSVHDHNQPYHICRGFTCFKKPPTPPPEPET

inhibition, inactive:
CCC1CCCCN1CCCNC(=O)C1CCN(c2nnc(-n3cccc3)s2)CC1 (stereo not given) 8.7%
CC1CCCCN1CCCNC(=O)C1CCN(c2nnc(-n3cccc3)s2)CC1 (stereo not given) 6.84%
CCOc1ccc(CCNC(=O)C2CCN(c3nnc(-n4cccc4)s3)CC2)cc1 7.09%
CC1CC(C)CN(CCCNC(=O)C2CCN(c3nnc(-n4cccc4)s3)CC2)C1 (stereo not given) 7.41%
Cc1ccc(C)n1-c1nnc(N2CCC(C(=O)NCCCN3CC(C)CC(C)C3)CC2)s1 (stereo not given) -2.68%
CCN1CCN(CCCNC(=O)C2CCN(c3nnc(-n4cccc4)s3)CC2)CC1 12.4%
O=C(NC1CC(=O)N(c2ccc3c(c2)OCCO3)C1)N1CCCCC1 (stereo not given) 11.8%
CCN(CC)S(=O)(=O)c1ccc(S(=O)(=O)N2CCN(CCC#N)CC2)cc1 2.53%
CCCc1nc2ccc(NC(C)=O)cc2c(=O)n1Cc1ccccc1Cl 19.8%
CC1CCCCC1NC(=O)/C(C#N)=C/c1ccc(F)c(F)c1 (stereo not given) -0.71%
CC(=O)N1N=C(c2ccc(NS(C)(=O)=O)cc2)CC1c1ccc2nccnc2c1 (stereo not given) 8.1%
O=C(O)C1CC=CCC1C(=O)NC1CCCCC1 (stereo not given) 20.5%
Cn1cnc([N+](=O)[O-])c1Sc1nnc(-c2cccnc2)n1C 7.52%
CCn1ncc([N+](=O)[O-])c1C(=O)n1nc(C)cc1C 18.1%
Cc1onc(-c2ccccc2Cl)c1C(=O)OCC(=O)Nc1cccc(S(=O)(=O)N2CCOCC2)c1 4.68%
O=C(N/N=C/c1cccc(O)c1)c1csc2ccccc12 9.57%
C/C(=N\NC(=O)c1csc2ccccc12)c1ccc(O)cc1 26.5%
O=C(C[n+]1ccccc1)N/N=C/c1ccc(F)cc1 8.34%
O=C(CCn1cnc2ccccc21)N/N=C/c1ccccc1O 14.7%
CN(C)c1ccc(/C=N/NC(=O)C[n+]2ccccc2)cc1 17.6%
COc1ccc(/C=N/NC(=O)CC(=O)N/N=C/c2ccc(OC)cc2)cc1 -38%
COc1ccc(/C=N/NC(=O)CCn2cnc3ccccc32)cc1 2.3%
O=C(CC(=O)N/N=C/c1ccc(F)cc1)N/N=C/c1ccc(F)cc1 10.6%
CC(C)Cn1cc(C(=O)N2CCN(c3ccccn3)CC2)c2c3ccccc3n(C)c2c1=O 1.5%
COc1nc(NC(=O)c2ccc(F)cc2)nc(OC)c1-c1ccccc1 6.25%
COc1ccc(-c2csc(NC(=O)CN3C(=O)NC4(CCCC4)C3=O)n2)cc1OC 23.8%
CCCOc1ccc(-c2nc(C#N)c(NCC3CCCO3)o2)cc1 (stereo not given) 3.05%
O=C(CSc1nc2ccccc2s1)NCCCN1CCOCC1 -10.3%
COc1ccc(CCC(=O)NC2=NCCS2)cc1OC 13.6%
O=C(Nc1ccc2c(c1)OCCO2)c1ccco1 30.4%
CCOC(=O)CSc1nc2sc3c(c2c(=O)n1C1CCCCC1)CCN(C)C3 24.2%
CCC(NC(=O)c1cc(COc2ccc(Cl)cc2OC)on1)c1ccncc1 (stereo not given) 7.95%
CCn1c(CC(=O)Nc2ccc(C)c(Cl)c2)nnc1SCc1ccc(Cl)c(Cl)c1 2.82%
O=[N+]([O-])c1ccc(Cl)c2c1C1C=CCC1C(c1ccccn1)N2 (stereo not given) 21.7%
CC(C)C1Nc2c(O)cc(Cl)c([N+](=O)[O-])c2C2C=CCC21 (stereo not given) 21.4%
Cc1ccc(CNC(=O)CCC2CCCN(C(=O)c3ccc4c(c3)OCO4)C2)o1 (stereo not given) 12.7%
CNc1nc(Nc2ccc(Br)cc2)nc(N)c1[N+](=O)[O-] 9.77%
N#Cc1cnc(Nc2ccc(F)cc2)nc1N 7.13%
C[C@H](CCC(=O)O)[C@H]1CC[C@H]2[C@@H]3CC[C@@H]4C[C@H](O)CC[C@]4(C)[C@H]3C[C@H](O)[C@]12C 12.7%
C[C@H](CCC(=O)O)[C@H]1CC[C@H]2[C@@H]3[C@H](O)C[C@@H]4C[C@H](O)CC[C@]4(C)[C@H]3CC[C@]12C 19.2%
Cc1nsc2nc3c(F)c(F)c(F)c(F)c3cc12 16.9%
Cc1c(/C=N/NC(N)=O)c2ccccn2c1C(=O)c1ccncc1 15%
COc1ccc(/C=C/C(=O)OCC(=O)Nc2ccc(S(N)(=O)=O)cc2)cc1OC 5.77%
CCCCOc1ccc(/C=C/C(=O)OCC(=O)N2CC(=O)Nc3ccccc32)cc1OCC 14.1%
COc1ccc(/C=C/C(=O)OCC(=O)N2CC(=O)Nc3ccccc32)cc1 1.89%
COc1cc(/C=C/C(=O)OCC(=O)Nc2ccc(S(=O)(=O)N3CCCC3)cc2)ccc1O 24.6%
Cc1cc(C(=O)NCCC(c2ccccc2)c2ccccc2)c(C)o1 8.32%
CC1(C)Cc2cccc(Oc3cc(NN4CCCCC4)c([N+](=O)[O-])cc3[N+](=O)[O-])c2O1 1.3%
Cc1nn(C(C)C(=O)NCC2CCCO2)c(=O)c2cc3occc3n12 (stereo not given) -0.26%
COc1ccc(/C=N/NC(=O)CSc2ccccn2)cc1OC 10.6%
COc1cc(/C=N/NC(=O)CSc2ccccn2)ccc1OC(C)C 14.9%
CN(C)c1ccc(/C=N/NC(=O)CSc2ccccn2)cc1 25.6%
CCCOc1ccc(/C=N/NC(=O)CSc2ccccn2)cc1OC 3.28%
CCN(C(=O)CN1C(=S)NC(C)(C)CC1C)c1ccc(C)c(C)c1 (stereo not given) 6.37%
O=C(CSc1nnc(NC(=O)c2c(F)cccc2F)s1)Nc1ccccc1F 11.2%
CCCOc1ccccc1N1C(=O)CC(N(O)c2ccccc2)C1=O (stereo not given) 20.6%
CCNc1nc(NCC)nc(NC(N)=S)n1 1.3%
Cc1cc(C)c2nncn2n1 11.8%
O=C(O)Cc1c[nH]c2ccccc12 10.4%
NC(=O)Cc1c[nH]c2cccc(O)c12 30.1%
CCOC(=O)C1Nc2ccc(C)cc2C2C=CCC12 (stereo not given) 8.94%
O=C(NC1CC1)C1Nc2ccc(OC(F)(F)F)cc2C2C=CCC12 (stereo not given) 6.67%
CCOC(=O)c1ccc2c(c1)C1C=CCC1C(C(=O)OCC)N2 (stereo not given) 12.4%
CCOC(=O)C1Nc2ccc(C(=O)O)cc2C2C=CCC12 (stereo not given) 16.5%
CCOC(=O)C1Nc2ccc(OC(F)(F)F)cc2C2C=CCC12 (stereo not given) 19.1%
O=C(O)C1Nc2c(Cl)cc(Cl)c(Cl)c2C2C=CCC12 (stereo not given) 31%
Cc1cc(C)c2c(c1)NC(c1cc3c(cc1Br)OCO3)C1CC=CC21 (stereo not given) 9.15%
Cc1ccc2c(c1)C1C=CCC1C(C(=O)NCCCN1CCOCC1)N2 (stereo not given) 12.6%
O=S(=O)(Nc1cccc(-c2ccc(N3CCCCCC3)nn2)c1)c1ccc(C(F)(F)F)cc1 2.18%
C#CCOCCOCCOCCNc1nc(N2CCN(C(=O)Cn3cc(CCCCN)nn3)CC2)nc(N2CCN(C(=O)[C@H](C(C)C)n3cc(CCO)nn3)CC2)n1 9.84%
CC1=C(C(=O)NCc2ccccc2)C(c2cccnc2)n2ncnc2N1 (stereo not given) 0.75%
Cc1cc(=O)[nH]c(SCc2ccccc2)n1 -3.07%
CCN(c1ccccc1)S(=O)(=O)c1ccc2ccccc2c1 1.9%
COc1cccc(OC)c1C(=O)Nc1ccc([N+](=O)[O-])cn1 8.19%
O=C(OC1CCCCC1)c1ccc2c(c1)C1C=CCC1C(C(=O)O)N2 (stereo not given) 33.8%
CC(=O)c1ccc2c(c1)C1C=CCC1C(c1ccncc1)N2 (stereo not given) 7.95%
COc1cc(SC)ccc1C(=O)N1CCN(c2ccccc2OC)CC1 2.01%
COc1ccc(N2CCN(C(=O)c3ccc(SC)cc3OC)CC2)cc1 18.7%
COc1ccccc1NC(=O)COC(=O)c1ccccc1C(=O)N1CCN(c2ccccc2)CC1 6.53%
COc1cc(SC)ccc1C(=O)N1CCN(c2ccccc2)CC1 2.66%
COc1cc(SC)ccc1C(=O)N1CCN(Cc2ccc3c(c2)OCO3)CC1 18.1%
COc1cc(Cl)ccc1NC(=O)COc1ccccc1C(=O)NN 6.94%
Cc1ncc([N+](=O)[O-])n1Cc1ccc(Br)cc1 7.03%
CCc1cccc(C)c1NC(=O)CN(C)Cc1ccc(Br)cc1 9.47%
O=C(NCc1ccco1)C1CC(c2ccc(F)cc2)=NO1 (stereo not given) 6.38%
COC(=O)/C(C#N)=C\c1c(OC)[nH]c2ccccc12 8.82%
N#C/C(=C\c1c[nH]c2ccccc12)C(N)=O 5.89%
O=C(CN(c1ccccc1F)S(=O)(=O)c1ccccc1)Nc1ccccc1C(=O)N1CCOCC1 11.3%
Cc1cccc(NC(=O)c2ccc(N3CCOCC3)c([N+](=O)[O-])c2)n1 -1.72%
O=C(CNC(=O)c1cccc(F)c1)N/N=C/c1cccnc1 20.9%
C=C(C)CSc1nc2c(cc1C#N)CCC2 7.26%
CCn1c(COc2ccc(C)cc2)nc2ccccc21 3.75%
Cc1ccc(-c2nc3ccccc3nc2-c2ccccc2)cc1 0.76%
Cc1ccc(-c2nc(N)s[n+]2-c2ccccc2)cc1 13.6%
O=C1C(Cl)=C(N2CCCCC2)C(=O)N1Cc1ccccc1 0.56%

— PubChem BioAssay AID1903 (Southern Research Specialized Biocontainment Screening …, 2009)
